# Molecular target: SEZ6L
# Assay: pooled miR-30 sensor sort-seq; sequence = guide strand
# Conditions: shRNA
# Further: reference of the scale not given here.
row,Sequence,sensor-assay potency score (higher = more potent)
1,TAGATGGTCAAGATGTCACTGT,-0.115
2,TGGATATCTAAGAAGATCCGTT,-0.621
3,TGGAATAGTAGCGACATCTTGT,-0.571
4,TTGGTATCCATTTTCAGGCAGC,-0.526
5,TTGTCATGCAGCAACAGCCTCT,-0.492
6,TTATAGGTCGGGTCGGATGTAG,-0.637
7,TAATTTTCTCACAAAATGGGGG,-0.33
8,TCGGACGTGAACTCGATGCGGA,-0.799
9,TAGACTGTCACGTTGTATGTGC,0.1
10,TCGAGTGATCCACCTCTCCGGG,-1

# Molecular target: SFRP4
# Assay: as above
# Conditions: shRNA
row,Sequence,sensor-assay potency score (higher = more potent)
1,TTACTAAGCTGATCTCTCCATT,-0.515
2,TTGTCCTGAACTGTTCTCCGCT,0.199
3,TTTTCAAGAAGCATCATCCTTG,0.0999
4,TATGGATCTTTTACTAAGCTGA,-0.661
5,TTTACACTTGCACCGATCGGGG,-0.824
6,TTTTCTTCTTGTCCTGAACTGT,-0.361
7,TAGACAGGCAGCTCGTCGCAGG,-0.454
8,TTGGCATGAATAACATAGCTGT,-0.164
9,TATCCACTTAACATCCTCCGGG,0.611
10,TTTACTAAGCTGATCTCTCCAT,-0.0154
11,TTTTACACTTGCACCGATCGGG,0.497
12,TTTACATCCACCACCGTTGTGA,0.315

# — the OligoGym collection
